# Source: PubChem BioAssay
# MITF inh: inhibitors of human MITF. AID 1259374. O75030. actives 0.91% (n = 650,000). AlphaScreen MITF homodimerization, bead proximity signal. inhibition, % at 2.6 µM; in the data active = inhibition above about 50%;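 note: 0% = vehicle wells with protein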
# GPR151 activ: human GPR151 activation; PathHunter beta-arrestin GPR151 cells, luminescence; activation, % at 11.2 µM; actives 1% (n = 650,000); in the data active = activation above about 4.9%;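 note: 0% = median of compound wells and 100% = cells with positive control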
# Target sequence (Q8TDV0 whole entry, looked up): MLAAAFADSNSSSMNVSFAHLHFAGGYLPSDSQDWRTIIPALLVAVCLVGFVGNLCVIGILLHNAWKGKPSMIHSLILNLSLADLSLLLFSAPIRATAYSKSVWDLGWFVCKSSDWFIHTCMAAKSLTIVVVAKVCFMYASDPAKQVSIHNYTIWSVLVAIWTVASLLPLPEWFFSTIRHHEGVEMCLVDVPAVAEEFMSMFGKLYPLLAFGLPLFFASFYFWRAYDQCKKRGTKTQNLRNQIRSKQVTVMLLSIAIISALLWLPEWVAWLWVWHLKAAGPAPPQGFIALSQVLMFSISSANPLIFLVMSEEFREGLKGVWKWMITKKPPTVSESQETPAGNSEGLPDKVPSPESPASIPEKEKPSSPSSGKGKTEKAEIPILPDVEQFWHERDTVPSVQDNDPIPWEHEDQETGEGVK
# TEAD-YAP inh: TEAD-YAP interaction inhibition; HEK-TIYL cells, TEAD-Gal4/YAP UAS-luciferase luminescence; inhibition, % at 9.12 µM; actives 1.4% (n = 640,000); AID 1259422; in the data active = inhibition above about 32%;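 note: 0% = median of test compound wells and 100% = reference inhibitor wells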
# FBW7 act: human FBW7 E3 ligase activation, primary screen; Q969H0; AlphaScreen FBW7–phospho-cyclin E peptide binding, activator screen; normalized activity (activation), % at 26.1 µM; actives 0.13% (n = 650,000); in the data active = normalized activity above about 1.9%;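 note: purified mutant Fbw7 with reduced substrate affinity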
# MITF confirm: human MITF inhibition, confirmation | shares compounds with MITF inh | inhibition, % at 2.6 µM | actives 16% (n = 4,700) | AID 1259372 | AlphaScreen MITF homodimerization, biotin/His-MITF beads;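 active = inhibition above a cutoff derived from the DMSO control wells, cut at about 28% in these data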;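 note: 0% = MITF dimer wells with DMSO only; inhibitors lower the bead chemiluminescence by keeping MITF from dimerizing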
# AS interf DR: AlphaScreen optical interference, dose response counter-screen. AID 1259373. actives 6% (n = 480). shares compounds with MITF inh. AlphaScreen optical interference counterscreen, cell-free. IC50, µM; call rule not given here
# AS interf ctr: optically interferes with AlphaScreen signal. shares compounds with MITF inh. LysRS AlphaScreen counterscreen, signal interference, triplicate. inhibition, % at 2.6 µM. actives 7.6% (n = 4,700);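 active = inhibition above a cutoff derived from the DMSO control wells, cut at about 30% in these data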
# * marks the source's active call; other numbers are inactive results; · = no result given. Most compounds without a hit are left out; they make up all but 3.5% or so of the library.
SMILES,MITF inh,GPR151 activ,TEAD-YAP inh,FBW7 act,MITF confirm,AS interf ctr,others
O=C(O)COc1ccccc1/C=N/Nc1nc2ccccc2s1,15.0,-3.3,-10.3,0.2,·,·,
CC(=O)NNC(=O)CSc1nnnn1C1CCCCC1,76.3*,-0.6,-5.1,-0.1,6.9,14.9,
COc1ccc(CN2CCC(N3CC(C)OC(C)C3)CC2)cc1OC (stereo unspecified),62.8*,-0.2,1.1,-0.1,-7.1,0.8,
COc1ccc(/C=C2\N=C(c3ccc(Cl)cc3)N(c3ccc(C)cc3)C2=O)cc1OC,1.1,-0.5,-6.2,0.1,·,·,
CC(=O)c1ccc(OCCCN2CCN(C)CC2)cc1,36.8,0.0,0.6,-0.3,·,·,
Cc1ccccc1CN1CCC(N2CCN(CCO)CC2)CC1,58.6*,0.7,-8.9,0.2,-9.5,-1.6,
COc1oc(-c2ccc(F)cc2)nc1C(F)(F)F,54.5*,-1.7,-1.1,0.3,8.7,13.6,
C/C(CC(=O)Nc1ccccn1)=N\NC(=O)c1cc(Cl)ccc1O,-5.8,1.4,-27.9,-0.2,·,·,
Oc1ccc(Cl)cc1C1CC(c2cccc(Br)c2)=NC(c2ccc(Cl)cc2Cl)N1 (stereo unspecified),11.2,0.1,21.7,0.5,·,·,
CCCCNCCOc1ccccc1OCC,60.8*,2.5,5.8,0.0,33.1*,6.3,AS interf DR=>6.48
N#Cc1c(-c2ccco2)cc(C2CC2)nc1N,-8.2,-0.4,-17.9,0.4,·,·,
CCOc1cc(CN2CCN(Cc3ccc4c(c3)OCO4)CC2)ccc1O,74.6*,-0.5,-8.4,-0.1,14.3,13.3,
Cc1ccc(Cl)cc1N1CCN(C(=S)NCCN2CCOCC2)CC1,50.9*,-1.8,1.2,0.0,-0.8,3.1,
CC(=O)c1ccc(NC(=S)NCCSCc2ccco2)cc1,-14.7,-0.9,-13.9,0.1,·,·,
CCOC(=O)c1cccc(-c2ccc(/C=C3\C(=O)N(CCCO)C(=O)C(C#N)=C3C)o2)c1,8.1,-1.0,-5.7,0.0,·,·,
Cn1c(Nc2nc(C(=O)NC3CCN(Cc4ccccc4)CC3)cs2)nc2ccccc21,-8.2,0.2,4.2,-0.2,·,·,
CCOc1ccccc1C1C(C#N)=C(SCC(=O)Nc2ccc(Br)cc2)NC(=O)C1C(=O)OC (stereo unspecified),54.4*,0.0,10.3,0.0,-8.1,-7.5,
CCOc1cc(Br)c(C2C(C#N)=C(N)Oc3cc(O)ccc32)cc1OC (stereo unspecified),-3.7,0.5,2.4,-0.1,·,·,
COc1cccn2c(C(=O)N3CCCC3)c(C(F)(F)F)nc12,2.2,-0.4,9.1,0.3,·,·,
O=C(Nc1cc(C(=O)Nc2ccc(S(=O)(=O)O)cc2S(=O)(=O)O)cc(C(=O)Nc2ccc(S(=O)(=O)O)cc2S(=O)(=O)O)c1)Nc1cc(C(=O)Nc2ccc(S(=O)(=O)O)cc2S(=O)(=O)O)cc(C(=O)Nc2ccc(S(=O)(=O)O)cc2S(=O)(=O)O)c1,24.4,-1.6,-8.9,-0.2,·,·,
COc1ccccc1C(=O)N1CCN(Cc2ccc3c(c2)OCO3)CC1,-5.2,1.6,2.4,0.0,·,·,
COc1ccc(CN2CCN(Cc3ccc(Cl)cc3)CC2)c(OC)c1,61.0*,0.1,-18.9,-0.2,0.6,9.1,
CCOC(=O)C1=C(c2ccccc2)N=c2s/c(=C/c3cc4c(cc3Cl)OCO4)c(=O)n2C1c1ccc(SC)cc1 (stereo unspecified),2.0,-0.2,4.2,-0.1,·,·,
Cc1cc2ncn(Cc3noc(-c4ccco4)n3)c2cc1C,55.0*,0.6,-19.1,-0.3,33.2*,-4.6,AS interf DR=>6.48
O=C(CCC1CCCC1)N1CCC(N2CCN(c3ccccc3)CC2)CC1,55.2*,1.4,4.0,0.2,14.5,4.8,
SMILES,MITF inh,GPR151 activ,TEAD-YAP inh,FBW7 act,MITF confirm,AS interf ctr,others
CC(C)c1ccccc1OCC(O)CNC1CCN(Cc2ccccc2)C1 (stereo unspecified),69.4*,-0.6,3.0,-0.1,-29.1,7.0,
Cc1ccc(-n2c(=O)cc(N3CCN(c4ccccc4F)CC3)[nH]c2=O)cc1,6.2,-2.0,10.0,0.4,·,·,
COc1ccc(CN2CCN(Cc3ccncc3)CC2)cc1,57.1*,-1.3,11.2,-0.3,-2.7,10.6,
O=C(CSCc1ccccc1)NCc1ccc2c(c1)OCO2,13.4,1.0,10.1,0.0,·,·,
CC(C)(C)C(=O)CSc1nnc(-c2ccncc2)n1-c1ccccc1,3.9,0.5,5.0,-0.1,·,·,
CC(=O)c1cccc(-c2cnn3c(NCc4ccco4)ccnc23)c1,19.5,1.0,-43.8,0.0,·,·,
Cc1ccc(S(=O)(=O)N2CCN(C(C)CC(=O)O)CC2)cc1 (stereo unspecified),64.7*,-0.8,-15.4,-0.1,-3.4,-0.4,
COc1ccc(CN2CCCC(C(=O)N3CCCC3)C2)c(OC)c1OC (stereo unspecified),93.2*,-0.3,13.5,0.0,-14.9,-11.9,
CCOC(=O)NC(=S)N/N=C/c1ccccn1,64.1*,1.0,3.1,-1.6,-8.2,31.8*,
Nc1cccc2c1C(=O)N(c1ccccc1)C2=O,52.1*,-0.1,-6.1,0.3,-0.1,9.7,
S=C(NCc1ccco1)N1CCN(Cc2ccc3c(c2)OCO3)CC1,79.5*,-0.1,0.2,0.0,11.2,22.0,
O=S(=O)(c1ccc(F)cc1)N1CCC(O)(c2cccnc2)CC1,71.8*,-0.9,-1.4,-0.3,11.6,17.1,
COC(=O)c1cnn2c(C(F)(F)F)cc(-c3ccc(C)cc3)nc12,-4.3,0.2,-9.6,0.3,·,·,
CCOc1ccc(CN2CCN(Cc3ccc(OC)cc3)CC2)cc1,57.8*,2.8,3.6,-0.2,19.5,16.0,
CCC(C)Nc1nc2ccccc2s1 (stereo unspecified),8.5,1.7,-1.6,0.0,·,·,
Cc1ccc(C(C)C)cc1OCCn1cncn1,66.1*,1.1,-7.7,-0.1,10.4,17.1,
CC1CN(C2CCOCC2)Cc2ccccc2O1 (stereo unspecified),-7.9,-1.6,-9.5,0.0,·,·,
CC(=O)c1ccc(N=Nc2c(C)[nH][nH]c2=O)cc1,0.3,-5.6,-21.3,-0.1,·,·,
CCCC(CCC)c1nc2ccncc2[nH]1,51.9*,3.7,-5.4,-0.1,-1.4,6.7,
Cc1cccc(NC(=O)C2CC(=O)N(C)C(=Nc3ccc(Cl)c(C(F)(F)F)c3)S2)c1 (stereo unspecified),3.1,0.4,-6.7,-0.1,·,·,
CN(C)C(CNCC(O)COc1ccccc1)c1cccs1 (stereo unspecified),70.6*,2.3,9.1,-0.2,-3.0,1.9,
CCCCN1CCC(Nc2ccccc2)(C(N)=O)CC1,8.0,0.6,11.3,0.2,·,·,
O=C(Nc1ccc(O)c(C(=O)O)c1)c1cccc(Br)c1,15.0,-4.3,6.2,0.2,·,·,
Cc1ccccc1CN1CCN(S(=O)(=O)c2ccc(Cl)cc2)CC1,53.1*,-0.9,-26.8,-0.1,9.3,17.7,
Clc1ccc(-c2csc3ncnc(NCCCN4CCOCC4)c23)cc1,96.4*,1.1,-2.3,0.1,-13.5,-4.8,
C=CCNCCOCCOc1c(C)cccc1C(C)(C)C,67.6*,-0.7,-8.5,-0.1,-6.6,-6.2,
Brc1cccc(OCCCn2ccnc2)c1,65.0*,-0.4,3.9,0.0,2.5,-0.1,
